Compound activity (PubChem)
FBW7 activator: FBW7 E3 ligase activators, primary screen, biochemical, AlphaScreen, human; normalized activity (activation), % at 26.1 µM; AID 1259310, 2017; hit rate 0.13% among 650,000; AlphaScreen FBW7–phospho-cyclin E peptide binding, activator screen; F-box/WD repeat-containing protein 7 (Homo sapiens), Q969H0; in the data active means normalized activity above about 1.9%;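 further: purified mutant Fbw7 with reduced substrate affinity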
Target sequence (Q969H0 whole entry, looked up): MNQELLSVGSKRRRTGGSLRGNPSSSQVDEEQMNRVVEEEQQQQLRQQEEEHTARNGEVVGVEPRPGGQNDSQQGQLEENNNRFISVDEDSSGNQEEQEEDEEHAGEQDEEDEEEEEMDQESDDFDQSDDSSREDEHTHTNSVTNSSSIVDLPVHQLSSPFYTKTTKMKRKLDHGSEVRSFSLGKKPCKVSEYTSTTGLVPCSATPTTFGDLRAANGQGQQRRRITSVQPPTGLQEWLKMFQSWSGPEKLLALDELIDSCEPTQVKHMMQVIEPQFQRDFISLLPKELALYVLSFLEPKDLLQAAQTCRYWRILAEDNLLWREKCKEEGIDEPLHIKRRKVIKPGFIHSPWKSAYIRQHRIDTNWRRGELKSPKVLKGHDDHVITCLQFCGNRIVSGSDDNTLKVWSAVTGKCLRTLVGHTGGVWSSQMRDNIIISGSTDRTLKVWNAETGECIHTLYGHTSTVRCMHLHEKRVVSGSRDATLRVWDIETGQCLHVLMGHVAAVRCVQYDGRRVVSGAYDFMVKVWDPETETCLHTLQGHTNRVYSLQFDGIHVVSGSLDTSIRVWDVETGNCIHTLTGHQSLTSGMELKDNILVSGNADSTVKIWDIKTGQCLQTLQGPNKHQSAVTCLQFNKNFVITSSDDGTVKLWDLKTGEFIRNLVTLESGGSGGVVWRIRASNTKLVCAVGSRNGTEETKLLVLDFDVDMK
MITF primary: MITF inhibitors, primary screen, biochemical, AlphaScreen, human; inhibition, % at 2.6 µM; Microphthalmia-associated transcription factor (Homo sapiens), O75030; hit rate 0.91% among 650,000; AlphaScreen MITF homodimerization, bead proximity signal; in the data active means inhibition above about 50%;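 further: 0% = vehicle wells with protein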
GPR151 activ: activators of human GPR151, primary screen, cell-based, PathHunter beta-arrestin, luminescence; G-protein coupled receptor 151 (Homo sapiens), Q8TDV0; PathHunter beta-arrestin GPR151 cells; activation, % at 11.2 µM; hit rate 1% among 650,000; in the data active means activation above about 4.9%;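 further: 0% = median of compound wells and 100% = cells with positive control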
TEAD-YAP block: TEAD-YAP interaction inhibition, primary screen, TEAD-YAP interaction inhibitor project, luminescence, HEK-TIYL cells. TEAD-Gal4/YAP UAS-luciferase luminescence. inhibition, % at 9.12 µM. hit rate 1.4% among 640,000. AID 1259422, 2018; in the data active means inhibition above about 32%;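 further: 0% = median of test compound wells and 100% = reference inhibitor wells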
GPR151 conf act: GPR151 activators, triplicate retest, confirmation, cell-based, PathHunter beta-arrestin, luminescence | AID 1508609, 2020 | GPR151 PathHunter beta-arrestin cells, 90 min; % of EA-reagent control over plate median | activation, % at 11.2 µM | 6,700 tested, under 10 active | shares compounds with GPR151 activ;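 active means mean percent activation across replicates above the confirmation screen cutoff of 4.91%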
GPR119 ag: GPR119 activators in beta-arrestin cells, counter-screen for GPR151 activator project, cell-based, PathHunter beta-arrestin, luminescence, triplicate; shares compounds with GPR151 activ; 90 min; 0 = compound-well median, 100 = enzyme-acceptor control; activation, % at 11.2 µM; hit rate 0.3% among 6,700;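 active means mean percent activation in the counterscreen above 29.09%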;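 further: counterscreen on off-target GPR119 to flag nonselective hits from the GPR151 activator screen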
Starred values were filed as active, the others as inactive; . = not tested or not shown; ! = not active in a repeat. Only some compounds are listed: those with a hit (about 3.5% of all), similar ones and a draw of the others.

SMILES	FBW7 activator	MITF primary	GPR151 activ	TEAD-YAP block	GPR151 conf act	GPR119 ag
COc1cccc(CNC(=O)c2ccc3nc(-c4ccc(C)cc4)c(-c4ccc(C)cc4)nc3c2)c1	0	-5	0	4	.	.
COc1ccc(C2/C(=C(\O)c3ccc(Cl)cc3)C(=O)C(=O)N2c2nnc(C)s2)cc1 (stereo not drawn)	0	19	-2	12	.	.
CC(=O)c1cccc(NC(=O)CSc2nnc(-c3cc4ccccc4cc3O)n2C)c1	0	-1	5.0*	12	0	-2
Cn1nccc1Nc1nc(C(=O)NCc2cccnc2)cs1	0	-2	5.3*	-3	-1	-13
CC(NC(=O)CSc1nc2ccc(N)cc2s1)c1ccccc1 (stereo not drawn)	0	-4	6.3*	3	0	-2
O=C(NCCCO)/C(=C/c1ccccc1F)NC(=O)c1ccccc1	0	-2	5.0*	5	0	6
COCc1nnc(NC(=O)C2CCCCC2)s1	0	13	6.4*	-7	-1	-10
O=C(Nc1cc(C(F)(F)F)ccc1N1CCOCC1)c1cc([N+](=O)[O-])ccc1Cl	0	8	5.6*	81*	0	-7
CC(C)CCNC(=O)C(Cc1ccccc1)NS(=O)(=O)c1ccc(F)cc1 (stereo not drawn)	0	9	4.9*	6	-1	-6
CC1CCN(C(=O)Oc2ccccc2)CC1	0	2	1	1	.	.
O=S(=O)(c1ccc2ccccc2c1)N1CCN(Cc2ccccc2C(F)(F)F)CC1	0	11	1	-5	.	.
CC(=O)c1cccc(-c2nc(Nc3ccccc3)c3ncn(-c4ccsc4)c3n2)c1	0	-20	1	-4	.	.
CC(C(=O)NCc1ccccc1)N1C(=O)c2cccc([N+](=O)[O-])c2C1=O (stereo not drawn)	0	11	0	3	.	.
COc1ccc(CCN2CCC(Nc3nc4ccccc4n3Cc3ccc(F)cc3)CC2)cc1	0	-3	9.2*!	5	2	-1
COc1cc(OC)cc(C(=O)OCC(=O)C23CC4CC(CC(C4)C2)C3)c1	0	-2	-1	4	.	.
CC(C)c1nc(CNCc2c(C(=O)N3CCCN(C)CC3)nc3sccn23)cs1	0	10	6.9*	-1	0	1
CC(=O)Nc1ccccc1NC(=O)C(C)Oc1ccc(Br)cc1 (stereo not drawn)	0	0	0	12	.	.
CCNC(=O)C(=O)N/N=C/c1ccccc1	0	-3	8.2*	-2	0	-4
Cc1cc(C(=O)/C=C/c2ccc(OCC(=O)O)cc2)c(C)s1	0	2	6.1*	4	0	-4
Cc1ccc2c(Cn3cc(C(F)(F)F)cc(Cl)c3=O)cc(=O)oc2c1	0	-8	7.6*	-3	-1	-7
O=S(=O)(NC1c2ccccc2Oc2ccccc21)c1ccccc1	0	3	-1	3	.	.
CC1CCN(S(=O)(=O)N2CCN(S(=O)(=O)N(C)C)CC2)CC1	0	4	1	4	.	.
CS(=O)(=O)N1CCC(Oc2cccc(C(=O)NCCCOc3cccnc3)c2)CC1	0	0	5.0*	6	0	5
COc1cc(NC(=O)C2COc3ccccc3C2)ccc1-c1cn[nH]c1 (stereo not drawn)	0	-1	2	2	.	.
O=S(=O)(NCC(c1ccco1)N1CCc2ccccc21)c1ccc(F)cc1 (stereo not drawn)	0	3	9.1*	4	-1	-8
SMILES	FBW7 activator	MITF primary	GPR151 activ	TEAD-YAP block	GPR151 conf act	GPR119 ag
Cc1cc(C)cc(NS(=O)(=O)c2ccc(-c3cc(C)no3)cc2)c1	0	-11	8.2*	58*	1	-6
O=C(COc1cccc([N+](=O)[O-])c1)N=Nc1c(O)[nH]c2ccc([N+](=O)[O-])cc12	0	-3	2	5	.	.
CNC(=O)N(O)C1N(C)C(=O)N(CCC(=O)NN)C1(C)C (stereo not drawn)	0	-2	0	8	.	.
Cc1ccc(NC(=O)CSc2ncn[nH]2)cc1	0	6	-2	17	.	.
O=C(O)c1ccc(C(=O)O)c(-c2ccccc2)c1	0	8	0	3	.	.
COc1cc(OC)cc(C(=O)NNC(=S)NCc2ccco2)c1	0	6	7.2*	-2	-1	-13
CN(C)C(=O)c1cc(-c2cn[nH]c2)ccc1NC(=O)[C@H](N)c1ccc(F)cc1	0	9	0	5	.	.
O=C(CSc1nnc(-c2ccccc2O)o1)N1CCc2ccccc21	0	6	6.3*	7	0	1
O=C1CCCN1CCCNc1nc(NCCN2CCOCC2)nc2c1ncn2CCN1CCCC1=O	0	7	1	-4	.	.
COc1cc(NC(=O)c2cnc(-c3csc4ccccc34)s2)cc(OC)c1OC	0	5	5.1*	10	0	2
CCOC(=O)c1sc(NC(=O)COc2ccc3c(C)cc(=O)oc3c2)nc1C	0	11	-1	0	.	.
O=C(c1cc(-c2cccs2)[nH]n1)N1CCN(c2ccccc2F)CC1	0	-12	0	-10	.	.
CCCNC(=O)c1ccc2nc(-c3ccc(OC)cc3)sc2c1	0	5	11*	-19	-1	-5
CCOc1ccc(N2CC(C(=O)N3CCC4(CC3)NC(=O)c3ccccc3N4)CC2=O)cc1 (stereo not drawn)	0	2	5.1*	-4	0	-7
CCN(CC)C(=O)C1CCCN(c2nc(NCCc3ccc(OC)cc3)c3ncn(Cc4ccc(C(F)(F)F)cc4)c3n2)C1 (stereo not drawn)	0	-4	6.8*	-9	0	1
OC1(c2cccnc2)CCN(Cc2cccc(F)c2)CC1	0	7	0	5	.	.
CC(C)c1nnc(SCC(=O)NC(c2ccccc2)c2ccccc2)n1N	0	0	6.3*	-8	0	-7
CN1CCN(c2ccc(-c3nc4ccc(C(=O)NCc5cccc(C(F)(F)F)c5)cc4s3)cc2)CC1	0	-4	5.8*	16	-1	-19
CC(C)c1ccc(Cn2ccc3c4c(N)nc(NC5CC5)nc4ccc32)cc1	0	-4	6.5*	.	6.5*	106*
COc1ccc(CC(=O)Nc2ccc(Cl)cc2C(=O)O)cc1	0	3	-2	1	.	.
CCC(=O)Nc1nnc(S(=O)(=O)N(CC)c2ccc(C)cc2)s1	0	14	0	3	.	.
O=C(CCC(=O)c1ccc(Br)cc1)Nc1cccnc1	0	5	-1	-5	.	.
